Among the data in PubChem BioAssay AID743419 (Vanderbilt Specialized Chemistry Center, 2014) are fold shift values, retold here.

The target of this test is Metabotropic glutamate receptor 5 (Homo sapiens) (UniProt P41594). Description: mGlu5 glutamate response modulation at 10 µM, profiling panel, selectivity assay for mGlu8/mGlu7 PAM project, cell-based, calcium fluorescence, glutamate curve fold shift (AID 743419). Particulars: mGlu5 cells, Fluo-4 calcium, glutamate CRC shift, glutamate EC50 fold shift, stronger effect = higher value.
Sequence of Metabotropic glutamate receptor 5 (Homo sapiens) (P41594 whole entry, looked up): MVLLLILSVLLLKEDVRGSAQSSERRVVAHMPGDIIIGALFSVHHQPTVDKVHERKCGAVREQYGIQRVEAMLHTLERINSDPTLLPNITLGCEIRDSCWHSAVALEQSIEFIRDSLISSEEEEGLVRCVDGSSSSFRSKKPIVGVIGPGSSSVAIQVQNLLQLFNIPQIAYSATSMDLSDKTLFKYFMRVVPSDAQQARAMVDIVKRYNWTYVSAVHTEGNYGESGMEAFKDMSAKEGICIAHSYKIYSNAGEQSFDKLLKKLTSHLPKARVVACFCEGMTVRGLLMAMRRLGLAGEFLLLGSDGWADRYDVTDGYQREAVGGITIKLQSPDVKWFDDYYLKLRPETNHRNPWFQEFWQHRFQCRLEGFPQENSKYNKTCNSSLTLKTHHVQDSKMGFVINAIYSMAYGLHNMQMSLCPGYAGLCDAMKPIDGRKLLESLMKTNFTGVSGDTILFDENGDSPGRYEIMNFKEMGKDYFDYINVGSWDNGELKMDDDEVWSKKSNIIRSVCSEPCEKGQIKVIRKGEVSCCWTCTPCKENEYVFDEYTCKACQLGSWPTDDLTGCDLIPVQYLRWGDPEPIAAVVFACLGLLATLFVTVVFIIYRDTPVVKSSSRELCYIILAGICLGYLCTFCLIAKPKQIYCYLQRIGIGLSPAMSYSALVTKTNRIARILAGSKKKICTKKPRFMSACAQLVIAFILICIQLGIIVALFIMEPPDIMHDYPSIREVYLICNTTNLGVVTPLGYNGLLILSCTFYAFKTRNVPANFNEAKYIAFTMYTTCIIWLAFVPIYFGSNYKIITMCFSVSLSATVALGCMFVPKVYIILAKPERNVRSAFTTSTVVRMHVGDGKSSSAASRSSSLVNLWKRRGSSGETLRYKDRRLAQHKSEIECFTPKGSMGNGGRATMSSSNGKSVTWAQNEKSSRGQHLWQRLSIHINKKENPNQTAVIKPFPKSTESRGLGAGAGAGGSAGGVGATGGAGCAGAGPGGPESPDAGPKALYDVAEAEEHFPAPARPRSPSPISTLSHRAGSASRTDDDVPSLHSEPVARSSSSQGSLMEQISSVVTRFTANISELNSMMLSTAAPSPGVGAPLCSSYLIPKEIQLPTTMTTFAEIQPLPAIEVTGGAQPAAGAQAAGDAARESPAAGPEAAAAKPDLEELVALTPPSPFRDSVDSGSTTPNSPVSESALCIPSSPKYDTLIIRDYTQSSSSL

Turning to `COC(=O)c1ccc(-n2c(C)cc(C(=O)CSc3ccc(NC(C)=O)cc3)c2C)cc1`, the fold shift was determined as 1.45.
